# Over roughly 33,000 sequences, “E-score (-0.5 to 0.5)” has its median near -0.053; the highest 2% begin near 0.37. The full list was thinned out, with the highest values kept by preference.
# Biological target: Hap1 (UniProt P0CE41)
# Assay: PBM E-score (8-mer binding enrichment) (E-score (-0.5 to 0.5)); higher = stronger / more preferred TF binding
# Conditions: protein concentration: 200 nM; construct: GST-DNA-binding domain
# Procedure, shortened: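 Detection of bound protein used fluorescent anti-GST, with scans normalised by masliner. The proteins were GST-tagged yeast transcription factors applied at about 100-200 nM to universal all-10-mer Agilent arrays made double-stranded by primer extension. Each ungapped eight-base word, pooled with its reverse complement, was scored with an E-score from the Universal PBM Analysis Suite.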
# Chain of UniProt P0CE41 (P0CE41 whole entry): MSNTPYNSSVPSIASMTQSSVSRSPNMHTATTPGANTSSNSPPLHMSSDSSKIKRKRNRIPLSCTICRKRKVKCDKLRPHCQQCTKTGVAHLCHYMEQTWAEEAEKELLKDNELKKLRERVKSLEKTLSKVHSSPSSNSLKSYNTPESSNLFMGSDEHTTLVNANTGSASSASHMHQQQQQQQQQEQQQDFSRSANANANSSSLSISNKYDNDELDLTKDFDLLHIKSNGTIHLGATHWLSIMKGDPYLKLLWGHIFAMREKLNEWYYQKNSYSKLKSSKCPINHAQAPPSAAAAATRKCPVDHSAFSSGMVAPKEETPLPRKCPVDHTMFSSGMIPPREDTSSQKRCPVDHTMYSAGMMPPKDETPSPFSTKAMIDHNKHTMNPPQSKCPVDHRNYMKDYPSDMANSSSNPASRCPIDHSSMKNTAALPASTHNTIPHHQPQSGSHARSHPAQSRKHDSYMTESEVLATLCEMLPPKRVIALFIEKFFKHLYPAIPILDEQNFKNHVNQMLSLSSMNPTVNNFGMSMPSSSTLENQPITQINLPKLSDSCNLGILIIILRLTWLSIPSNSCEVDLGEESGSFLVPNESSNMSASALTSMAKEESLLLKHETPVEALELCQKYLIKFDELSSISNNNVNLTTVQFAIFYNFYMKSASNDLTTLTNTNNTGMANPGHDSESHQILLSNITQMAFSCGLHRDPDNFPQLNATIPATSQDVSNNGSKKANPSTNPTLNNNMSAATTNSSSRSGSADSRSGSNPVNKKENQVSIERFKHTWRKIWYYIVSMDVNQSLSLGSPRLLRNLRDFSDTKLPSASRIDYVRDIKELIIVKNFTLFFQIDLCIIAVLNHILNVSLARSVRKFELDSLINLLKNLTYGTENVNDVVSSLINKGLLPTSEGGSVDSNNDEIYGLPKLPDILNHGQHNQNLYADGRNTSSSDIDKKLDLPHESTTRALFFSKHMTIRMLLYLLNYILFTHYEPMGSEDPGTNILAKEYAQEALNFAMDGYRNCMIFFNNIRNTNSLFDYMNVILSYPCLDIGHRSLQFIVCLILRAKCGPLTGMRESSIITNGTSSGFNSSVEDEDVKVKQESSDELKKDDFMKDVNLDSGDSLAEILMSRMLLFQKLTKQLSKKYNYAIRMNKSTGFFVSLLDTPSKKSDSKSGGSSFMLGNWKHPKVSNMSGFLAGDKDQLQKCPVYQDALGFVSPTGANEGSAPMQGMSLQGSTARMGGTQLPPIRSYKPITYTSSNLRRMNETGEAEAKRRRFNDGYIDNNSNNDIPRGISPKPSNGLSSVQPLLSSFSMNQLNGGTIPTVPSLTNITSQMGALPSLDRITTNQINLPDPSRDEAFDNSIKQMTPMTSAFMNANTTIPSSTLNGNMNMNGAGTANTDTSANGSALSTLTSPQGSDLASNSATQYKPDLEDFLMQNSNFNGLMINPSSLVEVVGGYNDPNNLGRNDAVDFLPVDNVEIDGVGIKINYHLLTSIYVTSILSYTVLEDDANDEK
row,Sequence,PBM E-score
1,CGGGCTTA,0.437
2,ATACCTTA,-0.0965
3,AAAAACTC,0.0741
4,GGCCGGCC,0.367
5,AACGGTCA,0.246
6,CGGAAAAA,0.4
7,GCCAGACC,0.0912
8,CTTCGACA,-0.309
9,CGGTCTGA,0.205
10,CCCCGACG,0.379
11,AACGGACG,0.305
12,AGGGCTGG,-0.101
13,AATCCGAA,0.366
14,ACGGTAAG,0.067
15,ACCCCCGA,0.371
16,CCTGAGCA,-0.151
17,AATCAAAG,-0.129
18,TCGGTAAA,0.249
19,AGCCGAAC,0.227
20,AAATCCTT,0.0613
21,CACCCTAC,-0.27
22,ACGGGCCA,0.226
23,TGTCCACA,-0.159
24,AGACCGAG,0.373
25,CACCGAGA,0.259
26,AGTCCATC,-0.027

row,Sequence,PBM E-score
1,AACTGCCA,-0.186
2,TCCGGGAA,0.376
3,AGTTGCGC,0.0784
4,AGACACTC,-0.185
5,GCCGGCAC,0.327
6,CGCGGAGA,0.397
7,ATGGCTCA,-0.343
8,AGGTGCTA,-0.132
9,GCAACTTA,0.0419
10,ATATCCAG,0.0668
11,AGCATATG,-0.278
12,CAGTAAAC,0.00777
13,AGACCGAA,0.281
14,GCGAGAAA,0.116
15,GAAACGTA,-0.151
16,CTCCGGTC,0.431
17,GTCGGACA,0.347
18,GACCGATA,0.434
19,ATTTCCCC,0.181
20,ACGTACAC,-0.181
21,AACCGATA,0.421
22,ATTGTCCG,0.396
23,GAACTGTA,-0.00641
24,GCAAGCCA,-0.171
25,AATCGCAC,-0.23
26,TACGATAA,0.0399

row,Sequence,PBM E-score
1,ACCCCGGG,0.357
2,ACTCGGAC,0.385
3,ATATGGAC,-0.0394
4,AGGAGATA,0.253
5,CAAGTCCA,-0.222
6,ATCGCCCA,-0.0821
7,CGGATACA,0.385
8,AAGTTATT,0.0401
9,AGCTTAGA,-0.00759
10,GCGGACGC,0.0721
11,GGCCGGTA,0.344
12,CTTCGGGC,0.208
13,AGGGATTA,-0.136
14,CCCCGTAC,0.0387
15,ATCAACAT,-0.109
16,GATCCGCC,0.29
17,CCCAACAG,-0.328
18,GGACCCAA,0.124
19,GCGCCGAA,0.359
20,ACGAGATC,-0.15
21,ATCCGACC,0.307
22,ACGATAAG,0.245
23,CGCCGACA,0.215
24,ATTGCTCG,0.137
25,GAGTCCGA,0.35
26,ACGGATAT,0.43

row,Sequence,PBM E-score
1,TATCCGGA,0.428
2,ATGTCCCC,0.0493
3,CGGGTTTC,0.331
4,GGCCGCTA,0.225
5,AGGTGAAG,-0.184
6,CCACTTTA,-0.00297
7,AATTCGGA,0.414
8,CATCCGAA,0.368
9,CGACGGAG,0.287
10,CTATCGGC,0.385
11,CTAGATGC,-0.224
12,ACGAACAT,0.0579
13,CTACGCCC,0.0263
14,CTCGGAAA,0.346
15,GAAGGTCC,0.0808
16,CTCACCTA,-0.159
17,ACTCCGAG,0.401
18,AGAACTCG,0.0147
19,CCTCGGAC,0.39
20,GTCCGGGA,0.38
21,AGATCCGG,0.384
22,GATGCGAA,-0.0227
23,ATGCCGGA,0.4
24,TCCGCCCA,0.209
25,AATCCCGT,0.372
26,CGCGATAC,0.17

row,Sequence,PBM E-score
1,ACATGTAG,-0.081
2,GAGACCGC,0.0393
3,ATCCCCGA,0.44
4,AGTCTTCC,-0.0885
5,CCGGCAAA,0.387
6,CATCGCCG,0.293
7,GTACCTCA,-0.238
8,AGAACATG,-0.0473
9,GGATCGAC,0.17
10,ATGAAACG,-0.0187
11,CGGATAAA,0.381
12,GCGTCACC,-0.0889
13,ACCCGATG,0.3
14,AGGTTGTA,-0.112
15,AAGCCCGT,0.232
16,AACCGGAA,0.337
17,ACACTGAA,-0.0306
18,GCGAGCGC,0.137
19,GGCCCGCA,0.157
20,AGCTTTGA,-0.0822
21,GGGTTACA,0.0182
22,CCCCGGCC,0.348
23,TTACGGAA,0.317
24,CGGAGCAC,0.196
25,CCCGGTAG,0.336
26,AGCCCCGA,0.333

row,Sequence,PBM E-score
1,CGGGACGA,0.0655
2,ACCCGATC,0.244
3,CGGCCTTC,0.301
4,AGAATTAC,0.0991
5,GCCAGTTA,-0.14
6,AACTCCGA,0.474
7,ATCGGACA,0.394
8,AAGAAGGA,-0.21
9,AAGGGTCG,0.0795
10,ACCGTCCC,0.141
11,AAGTCCCT,-0.278
12,CCGGTCCC,0.323
13,ATCCGAGG,0.39
14,AGGGAACG,-0.0997
15,ATACGGAA,0.33
16,AGGTTCAA,-0.0501
17,ACGGCCGG,0.392
18,AGGGCGTA,-0.137
19,CCCGGGAG,0.299
20,ACTAAACG,-0.112
21,TACCATGA,-0.347
22,ACGCACCG,0.00605
23,CTGTCCGC,0.113
24,CGGCAATC,0.284
25,CTCCGTAC,0.196
26,ATATCCTC,0.0211

row,Sequence,PBM E-score
1,CGGACATC,0.365
2,AGCCGGTG,0.326
3,GCCGAAAC,0.38
4,TACCGGTA,0.441
5,ATCTCCCG,0.263
6,CAACCCAC,-0.131
7,TCACGCGA,-0.0375
8,ACTGAGCG,-0.284
9,AGTGGACG,0.0359
10,ACGGCCGT,0.373
11,AGTCAGAT,-0.212
12,ATTCCGCA,0.196
13,AACCGAGG,0.148
14,GAACATGA,-0.0648
15,AACACCGA,0.446
16,CAGGCCGG,0.166
17,ACCAGGAT,0.0532
18,CCGGAAGA,0.365
19,GACTCCGC,0.174
20,ACCGCAAT,0.239
21,CCGCCCGC,0.3
22,ATGTCCCG,0.234
23,ACCTCGGG,0.26
24,AGTCCGAA,0.416
25,CGGGGTGA,0.214
26,CCCCGATC,0.35

row,Sequence,PBM E-score
1,CCGCTGCA,-0.0239
2,GACAGAGC,-0.162
3,AGTGCTAA,0.0956
4,AGGCGATA,0.119
5,AAATCCAC,0.0573
6,TATGTACA,-0.124
7,CTATCGTA,-0.17
8,ATCTCTTC,-0.0222
9,CGGAATTC,0.319
10,TCCGGTCA,0.385
11,ATGCCCCG,0.282
12,CTACGATA,-0.179
13,CCGGTCCA,0.237
14,CGTCCGCA,0.228
15,CTAACTCA,-0.177
16,AGAGCGGA,0.13
17,CTCACAGA,-0.242
18,GGTCCGGA,0.44
19,ATTCCCGA,0.395
20,CCGTCCTA,-0.104
21,TTCGCGAA,0.138
22,GAGAGATA,0.0119
23,ACGATTTC,0.0291
24,CGGCCGAG,0.449
25,CAAAGCAC,-0.138
26,ATCTCTCC,-0.0103

row,Sequence,PBM E-score
1,GCCGGCCC,0.372
2,GGGCCGAC,0.312
3,GATCCGAC,0.273
4,AGCCGGCC,0.354
5,GCCGGGCA,0.301
6,AAGCCGTC,0.27
7,AACCCCGT,0.329
8,ACTGTGCG,-0.13
9,CGCAGTCA,-0.0499
10,ATAAATCC,0.325
11,ATTTTGGA,0.147
12,CCCCCGGA,0.305
13,AGTCCGAT,0.432
14,CTACCGAA,0.0576
15,GTCGACAC,-0.156
16,ATCCCGGC,0.339
17,GCGACCGA,0.253
18,GTCGAATA,-0.0336
19,AGTAGCGG,0.216
